# The list is not random: actives were taken first. Their share in the collection is about 21%.
# D3 ag = qHTS of D3 Dopamine Receptor Agonist: qHTS; AID 652048, 2013; D3R DiscoveRx beta-arrestin cells, luminescence, 90 min; max activation, %; D(3) dopamine receptor (Homo sapiens), P35462; 410,000 compounds, 0.58% hits; in the data active means max activation above about 30%
# Target sequence (P35462 whole entry, looked up): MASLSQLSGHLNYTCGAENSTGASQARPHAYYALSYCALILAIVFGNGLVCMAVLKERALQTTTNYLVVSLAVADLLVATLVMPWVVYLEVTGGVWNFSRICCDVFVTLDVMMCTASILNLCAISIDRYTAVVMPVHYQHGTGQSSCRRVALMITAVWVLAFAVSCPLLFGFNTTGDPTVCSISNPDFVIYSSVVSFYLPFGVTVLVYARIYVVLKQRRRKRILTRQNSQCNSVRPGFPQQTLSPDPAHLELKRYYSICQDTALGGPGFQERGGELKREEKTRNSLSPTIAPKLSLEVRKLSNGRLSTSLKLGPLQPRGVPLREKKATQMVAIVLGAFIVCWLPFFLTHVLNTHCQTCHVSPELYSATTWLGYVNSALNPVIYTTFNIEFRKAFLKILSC
#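 Cells at 1500/well, incubated overnight, then treated with pinned compounds (dopamine as control) for 90 min at 37 degrees C. DiscoveRx reagent added for 30 - 60 minutes at room temperature; luminescence read.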
# TDP1 cell noCPT = qHTS for Inhibitors of human tyrosyl-DNA phosphodiesterase 1 (TDP1): qHTS in cells in absence of CPT. 420,000 compounds, 15% hits. DT40 Tdp1-/- hTDP1 cells, no CPT, ATP luminescence, 48 h. Potency, µM (series often up to 46.2 µM), hits mostly inhibitors; further: nearly all actives have a fitted effect of over 55% in size
#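 Compound effects on proliferation are scored in DT40 Tdp1-/-;hTDP1 cells in the absence of CPT. ATP levels (CellTiter-Glo luminescence) are recorded after a ≥48 hr, 37 °C incubation.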
# ClpP mod = qHTS Assay for Activators of ClpP; purified B. subtilis ClpP, FRET peptide cleavage, 20 min; Potency, µM (titrated, usually from 57.5 µM); 340,000 compounds, 1.9% hits; AID 651965, 2013; active means well fitted falling curve with a large enough effect; inconclusive means small, poorly fitted or top-dose-only effect; inactive means no such curve, though single readings can be large or run the other way; further: the source files actives as falling curves though it sought activators and does not explain the sign; nearly all actives have a fitted effect of over 65% in size
# Target sequence (P80244 whole entry, looked up): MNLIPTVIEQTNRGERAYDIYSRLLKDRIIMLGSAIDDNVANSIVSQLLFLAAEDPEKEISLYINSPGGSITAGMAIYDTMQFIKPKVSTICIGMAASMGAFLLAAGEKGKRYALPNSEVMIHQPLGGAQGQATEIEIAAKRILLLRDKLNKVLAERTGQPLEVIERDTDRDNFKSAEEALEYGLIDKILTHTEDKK
#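 Buffer: 100 mM Tris/HCl pH8, 100 mM KCl, 0.05% low protease BSA, 2.5% glycerol, 0.01% Tween-20. ClpP 10 microg/mL final; 20 min RT; delta FRET normalized to ADEP and DMSO controls.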
# IL1B secr inh = qHTS for Inhibitors of Inflammasome Signaling: IL-1-beta AlphaLISA Primary Screen | AID 743279, 2014 | THP-1 LPS/ATP IL-1B secretion, AlphaLISA, 16 h; stronger effect = lower value | activity change, % at 57.5 µM | 360,000 compounds, 4.7% hits; in the data active means activity change below about -50%; inconclusive means mostly about -30% to -49%
#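 THP-1 cells pretreated 1 hr with compounds (up to 57.5 uM final), then stimulated with LPS (250 ng/mL final) plus ATP (1.25 mM final); secreted IL-1B measured by AlphaLISA after 16 hr, decreased signal indicating inhibition.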
# D3 antag = qHTS of D3 Dopamine Receptor Antagonist: qHTS | D(3) dopamine receptor (Homo sapiens), P35462 | D3R cells, DiscoveRx beta-arrestin luminescence, antagonist mode; stronger effect = lower value | max response, negative = inhibition, % | 360,000 compounds, 2.5% hits | AID 652054, 2013; in the data active means max response below about -50%; inconclusive means no clear call, values can overlap the other calls
#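 Cells expressing the human receptor were seeded at 1500 cells/well, incubated overnight at 37 degrees C in 5% CO2, then exposed to library compounds with dopamine controls for 90 minutes at 37 degrees C before luminescent detection.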
# TDP1 cell CPT = qHTS for Inhibitors of human tyrosyl-DNA phosphodiesterase 1 (TDP1): qHTS in cells in presence of CPT; chicken DT40 Tdp1-/-;hTDP1 cells + 20 nM CPT, ATP luminescence, 48 h; 420,000 compounds, 12% hits; Potency, µM (highest dose often 46.2 µM), actives largely listed as inhibitors; further: nearly all actives have a fitted effect of over 55% in size
#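 Cell growth measured by CellTiter-Glo luminescence after a minimum 48 h, 37 C compound exposure with 20 nM CPT in Tdp1-knockout DT40 cells stably expressing hTDP1, seeded 400/well; qHTS titration format.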
# Hits are given with their value; . = inactive; ? = inconclusive; / = no result shown. Unless noted, the call rests on the fitted dose curve; in most records, active means well fitted inhibition curve with a large enough effect; inconclusive means small, poorly fitted or top-dose-only effect; inactive means flat fitted curve, though single readings scatter.
SMILES,D3 ag,TDP1 cell noCPT,ClpP mod,IL1B secr inh,D3 antag,TDP1 cell CPT
Cc1ccc(S(=O)(=O)N2CCOCC2)cc1NC(=O)COC(=O)COc1ccc(C#N)cc1,.,?,.,.,.,.
O=C(c1cccs1)N1C[C@@H](O)[C@H](n2cc(-c3ccc(F)cc3)nn2)C[C@@H]1c1ccc(Cl)cc1,.,23.1µM,.,.,?,?
CC(C)c1ccc(NS(=O)(=O)c2ccc(Cl)nc2)cc1,.,.,.,.,.,.
CNC(=O)COC(=O)c1ccc2c(c1)S(=O)(=O)c1ccccc1C2=O,.,.,/,.,.,.
CC(C)CN(C(=O)COC(=O)c1ccc(Br)o1)c1c(N)n(Cc2ccccc2)c(=O)[nH]c1=O,.,.,.,.,.,.
Cc1ccc(CNc2ncnc3c2cnn3-c2ccccc2)cc1,.,.,.,.,.,.
Cc1cc(C)c(NC(=O)Cn2nc(-c3ccccc3)nc2-c2ccccc2)c(C)c1,.,?,.,.,.,?
NC(=O)c1nn(-c2ccccc2)nc1NC(=O)CSc1nnnn1-c1ccc(Cl)cc1,.,16µM,.,.,.,?
O=C(COc1ccccc1[N+](=O)[O-])Nc1cccc(Cl)c1N1CCOCC1,.,14.6µM,.,.,.,16.4µM
O=C(Cc1cccc(NC(=O)C2CCN(C(=O)C3CCCC3)CC2)c1)Nc1cccc(C(=O)N2CCCCC2)c1,.,.,.,.,.,.
CC(C)C(=O)Nc1ncc(Cc2cccc(Cl)c2)s1,.,?,.,-72,.,?
Cc1sc2ncnc(Sc3ccccc3C(=O)Nc3ccccc3Cl)c2c1C,.,18µM,.,.,.,23µM
O=C(Nc1nc(-c2ccncc2)cs1)c1ccc(F)cc1,.,.,.,?,.,.
COc1ccc(N2C(=O)CS/C2=N\C(=S)Nc2ccccc2)cc1,.,5.8µM,.,.,.,6.5µM
CCN(CC)CCn1c(-c2ccccc2)csc1=Nc1ccccc1,.,16.4µM,.,/,/,?
Cc1c(Cc2ccccc2)c(=O)oc2cc(OCc3ccc(C(=O)O)cc3)ccc12,.,.,/,.,.,.
Cc1ccc(S(=O)(=O)N2CCC(C(=O)Nc3ccc(Oc4ccccc4)cc3)CC2)cc1,.,?,.,/,/,?
Cc1no[n+]([O-])c1COc1cccc(/C=C2\N=C(c3ccccc3)OC2=O)c1,.,.,?,.,.,.
COc1ccc(NC(=O)c2sc3nc4n(c(=O)c3c2C)CCC4)cc1Cl,.,.,.,/,/,.
CC(C)(C)OC(=O)N(CCc1ccccc1)Cc1ccccc1OCc1cccc(NC(=O)C2CCCC2)c1,.,?,.,.,-50.4,20.6µM
CCCN(CCC)S(=O)(=O)c1cc(Br)cc2c1N(C(=O)CC)CC2,.,10µM,.,.,.,9.2µM
COc1ncc2nc(-c3cn(C)c4ccccc34)c(=O)n(CCC#N)c2n1,/,.,/,/,/,.
O=C(N/N=C/c1cc(O)ccc1[N+](=O)[O-])c1ccc2c(c1)OCCO2,.,?,/,.,?,?
COc1ccccc1N1CCN(CC(=O)N2CCCC2)CC1,.,.,/,.,.,.
O=C(CSc1nnnn1-c1ccccc1)Nc1ccc(Cl)cc1,.,.,.,.,.,.
SMILES,D3 ag,TDP1 cell noCPT,ClpP mod,IL1B secr inh,D3 antag,TDP1 cell CPT
COC(=O)c1c[nH]c(=O)c2ccccc12,.,?,/,.,.,?
COc1cccc2sc(N(CCCN(C)C)C(=O)c3ccc(S(=O)(=O)N4CCc5ccccc5C4)cc3)nc12,.,10.3µM,.,-97.2,.,14.6µM
Cc1cc(C)n(-c2ccc(C(=O)O)cc2)n1,.,.,.,.,.,.
O=C(NNC(=O)c1ccccc1F)c1ccc(-c2ccccc2Cl)o1,.,?,.,-52,.,.
CC(C)CCOc1cccc(OCC(=O)Nc2ccncc2)c1,.,13µM,/,.,?,?
CCCCOc1ccc(S(=O)(=O)Nc2cccc(-c3ccc(N4CCOCC4)nn3)c2)cc1,.,?,.,/,/,21µM
O=C1CS/C(=N\N=C\c2ccccc2Cl)N1CC1CC1,.,?,.,.,?,.
Cc1ccc(Cl)cc1NC(=O)C1CCCN(S(=O)(=O)c2cccc3cccnc23)C1 (stereo not drawn),.,?,.,/,/,?
O=C(Nc1ccccc1)OCC1CCCN2CCCCC12 (stereo not drawn),.,.,.,.,-53,.
O=C(CCCn1c(SCc2cccc([N+](=O)[O-])c2)nc2ccccc2c1=O)NCC1CCCO1 (stereo not drawn),.,23µM,/,?,.,?
Cc1nnc(N2CCN(c3ccccc3F)CC2)c2c1nnn2Cc1ccc(F)cc1,.,?,.,/,/,?
COC(=O)c1c(C)[nH]c(C(=O)CN(C)CC(=O)Nc2cccc(F)c2)c1C,.,15µM,.,.,.,.
CC1Cc2ccccc2N1C(=O)CSc1nccc(=O)[nH]1 (stereo not drawn),.,.,/,.,.,.
CC(C)(C)NC(=O)CN(Cc1cccs1)C(=O)CCN1CCc2ccccc21,.,.,.,.,.,?

# High-throughput results as filed in PubChem.
